MRP resist rev: reversal of MRP1-mediated doxorubicin resistance, primary screen, H69AR cells, doxorubicin co-treatment | AID 602, 2007 | differential viability (reversal), % at 10 µM | H69AR cells + 2 uM doxorubicin, CellTiter-Glo, 72 h | 0.04% of 85,000 active;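 active = viability drop by adding the cancer drug above about 55%, with treated viability meeting a 40% cutoff, limit read from the data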;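 note: viability without doxorubicin minus viability with 2 µM doxorubicin for each compound; larger differential means the compound sensitizes cells more to doxorubicin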
VCAM1 TNFa inh: inhibitors of TNFa-induced VCAM1 expression, primary screen, imaging, HUVEC, TNFa stimulus, immunofluorescence | 0.48% of 95,000 active | HUVEC TNFa-induced VCAM-1 immunofluorescence, high-content imaging | inhibition, % at 2 µM;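 active = inhibition above the batch mean plus 3 SD, with images confirmed as a hit by eye, cut at about 37% in these data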;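 note: 0% = TNF-stimulated DMSO wells and 100% = unstimulated control wells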
F-actin modifier: modifiers of F-actin cytoskeleton organization, primary screen, imaging, HUVEC, phalloidin staining, high-content imaging | inhibition, % at 2 µM | HUVEC TNFa F-actin phalloidin imaging | 0.18% of 91,000 active;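 active = inhibition above the batch mean plus 3 SD and confirmed as a hit by visual image inspection, cut at about 30% in these data, passing the limit was not always enough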
E-sel TNF inh: E-selectin induction blockers in HUVEC – imaging, immunofluorescence, high content, primary screen; 0.71% of 120,000 active; HUVEC TNFa-induced E-selectin immunofluorescence; inhibition, % at 2 µM; AID 1246, 2008;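 active = inhibition above the batch mean plus 3 SD, and confirmed as a hit on visual image review, cut at about 43% in these data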;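 note: 0% = TNF-stimulated DMSO wells and 100% = unstimulated control wells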
MRP1 act: H69AR viability gain despite doxorubicin, primary screen, MRP-1 activator project, H69AR cells, CellTiter-Glo; viability rescue; viability increase, % at 10 µM; 0.61% of 140,000 active; AID 799, 2007;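 active = viability gain under doxorubicin at or above a set limit, the compound median plus 3 SD, cut at about 4.7% in these data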;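 note: MRP-1 overexpressing cells given doxorubicin 25 µM after compound pretreatment; 18-22 h compound pretreatment then 72 h with doxorubicin before readout; 0% = doxorubicin-only wells and 100% = vehicle-treated cells without doxorubicin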
* hit, by the source's call; x = not tested or not shown. This is a sample that favours compounds with a hit; in the whole collection about 1.5% have one here.

SMILES | MRP resist rev | VCAM1 TNFa inh | F-actin modifier | E-sel TNF inh | MRP1 act
S=C(NCCc1ccccc1)Nc1ccc(Br)cc1 | x | x | x | 14 | -4
O=c1cc(O)n(-c2ccc(F)cc2)c(=S)[nH]1 | 8 | 6 | 3 | 71* | -3
O=C(COc1ccc(/C=N/NC(=O)C(=O)N2CCCCCC2)cc1)Nc1ccccc1Cl | x | x | x | 70* | 0
CC(=O)c1cccc(NC(=O)c2cc(C(C)C)on2)c1 | -3 | 4 | -9 | x | -1
CCCn1c(C)cc(/C=C(\C#N)C(=O)OCC(=O)Nc2ccc(OC)c(Cl)c2)c1C | x | x | x | -5 | 9.4*
C=CCOC(=O)c1[nH]c2c(c1C)C(=O)CC(c1ccco1)C2 (stereo not given) | -35 | x | x | 0 | -5
O=C(Nc1cccs1)Nc1c(F)c(F)cc(F)c1F | x | x | x | x | -2
C/C=C/COC(=O)c1[nH]c2c(c1C)C(=O)CC(c1ccco1)C2 (stereo not given) | -17 | 51* | -4 | x | -4
O=C1CC(c2ccc(Cl)cc2)SC(N(c2ccccc2)c2ccccc2)=N1 (stereo not given) | x | x | x | x | -4
COc1ccc(C(=O)Nc2ccc(S(=O)(=O)Nc3nccnc3OC)cc2)cc1 | x | -5 | 0 | -4 | 6.2*
CC(/C=N/NC(=O)c1cc(-c2ccncc2)nc2ccccc12)=C\c1ccco1 | x | 87* | -14 | 41 | -3
O=c1cc(CSc2ccc(S(=O)(=O)N3CCCCC3)cn2)nc2sccn12 | -12 | 20 | -10 | x | -1
CCOC(=O)Cc1csc(NC(=O)C(C)(C)CC)n1 | x | 4 | -8 | 30 | 0
O=C(N/N=C/c1cc(Br)ccc1O)c1ccccc1Cl | x | x | x | -3 | 4
CCc1ccc(CN(C)C(=O)c2cc(COc3c(F)cccc3F)on2)cc1 | x | x | x | 83* | x
Cc1ccccc1OCCCC(=O)Nc1ccc(N2CCOCC2)cc1 | 23 | x | x | 76* | -2
CCOC(=O)C1CCN(C(=O)CNC(=O)OC(C)(C)C)CC1 | 6 | -4 | 20 | -51 | -1
CCOC(=O)CNS(=O)(=O)c1ccc(C)cc1 | x | x | x | 2 | -2
CCOc1ccc(/C(O)=C2\C(=O)C(=O)N(CCOCCO)C2c2ccccc2OC)cc1 (stereo not given) | 4 | -16 | 6 | -26 | -2
CCN=c1scc(C)n1/N=C/c1ccc(O)c(O)c1O | x | -38 | 3 | -12 | 6.2*
CCOc1ccc(NC(=O)COC(=O)C23CC4CC(CC(C4)C2)C3)c([N+](=O)[O-])c1 | x | x | x | 95* | -1
O=C1CC(c2ccccc2)SC(N(c2ccccc2)c2ccccc2)=N1 (stereo not given) | x | x | x | 62* | -1
COC1(OC)C(=N/O)/C(=N\O)CCC1O (stereo not given) | 13 | 13 | 8 | x | 11*
Cc1csc(NC(=O)CS(=O)(=O)Cc2ccccc2)n1 | x | x | x | -3 | x
CC(C)c1ccc(CNc2cc(N3CCCC3)ccc2[N+](=O)[O-])cc1 | x | -6 | -8 | 21 | 5.4*
SMILES | MRP resist rev | VCAM1 TNFa inh | F-actin modifier | E-sel TNF inh | MRP1 act
COc1ccc(Cc2nnc(SCC(=O)NC3CCCC3)o2)cc1 | 8 | 16 | 4 | 54* | 0
Cc1ccc2[nH]c(=O)c(C(c3nnnn3C3CCCC3)N3CCCc4ccccc43)cc2c1 (stereo not given) | -20 | 24 | -13 | 1 | 19*
CCOC(=O)c1c(NC(=O)CSc2nnc3c(Cl)cc(Cl)cn23)sc2c1CCC2 | x | x | x | 0 | -2
CC(Oc1ccc(Cl)cc1Cl)C(=O)NC1CCSC1=O (stereo not given) | -9 | 2 | 0 | -24 | 12*
CCOc1cc(/C=N/NC(=O)CN2CCCCC2)ccc1OCc1cccc(Cl)c1 | x | x | x | 11 | -3
CC(C)Cn1c(N)c(C(=O)COC(=O)CC23CC4CC(CC(C4)C2)C3)c(=O)n(C)c1=O | 0 | -6 | 18 | -14 | -2
Nc1ccccc1SCc1cn2ccccc2n1 | x | x | x | 11 | -1
CC(C)CNC(=O)c1ccccc1NC(=O)Nc1ccccc1 | 5 | -8 | 5 | -2 | 0
O=C(COc1ccccc1-c1ccccc1)N/N=C/c1cccc2ccccc12 | x | 69* | -31 | 17 | -2
CC(C)(C)OC(=O)NNC(=O)NC12CC3CC(CC(C3)C1)C2 | x | x | x | 66* | x
CC(C)CCNC(=O)CCSCCC(=O)NCCC(C)C | x | x | x | -9 | -2
O=C1/C(=C\c2cccs2)N=C(c2cccs2)N1Nc1ccccc1 | 8 | 1 | -24 | -15 | 6.9*
Cc1ccc(NC2OC(C(O)CO)C(O)C2O)cc1[N+](=O)[O-] (stereo not given) | x | -12 | x | 64* | 1
CCc1nnc(NC(=O)C2Cc3ccccc3CN2S(=O)(=O)c2ccc(C)cc2)s1 (stereo not given) | -22 | 19 | -12 | 9 | -1
CC(C)(C)NC(=O)C1N(c2cccnc2)C(=O)C2C(C(=O)Nc3ccccc3F)C3(C)C=CC21O3 (stereo not given) | x | -4 | 72* | -14 | -3
O=C(c1cnccn1)N1CCN(c2ccccc2)CC1 | x | -2 | -14 | 59* | -1
O=C(CCn1c(=O)[nH]c2ccsc2c1=O)N1CCN(c2cccc(Cl)c2)CC1 | -22 | 23 | 12 | x | -3
Cc1ccc(S(=O)(=O)N2CCN(C(C(=O)Nc3ccc(F)cc3)c3ccccc3)CC2)cc1 (stereo not given) | x | x | x | x | -4
O=C(Nc1cccs1)Nc1c(F)c(F)c(F)c(F)c1F | x | x | x | 69* | -3
CC(C)OC(=O)C(C)Oc1ccc(C(=O)NCCc2ccccc2)cc1 (stereo not given) | 12 | 4 | -3 | -2 | -2
CCOC(=O)N1CCC(NC(=O)c2ccc(CNS(=O)(=O)c3ccc(F)cc3)cc2)CC1 | -19 | -9 | 76* | x | -3
CC1CCCN(c2nc3ccsc3c(=O)s2)C1 (stereo not given) | -11 | 92* | -21 | 4 | 0
Cc1ccc(C(=O)Nc2ccc(O)cc2C(=O)O)cc1C | 5 | -3 | x | -8 | -1
O=c1cnnc(NCc2ccccc2)[nH]1 | -14 | -8 | -15 | -1 | -1
COc1ccc(C(=O)NCc2ccc(-c3nc4ccccc4s3)cc2)cc1 | x | 2 | 3 | -26 | 7.5*
SMILES | MRP resist rev | VCAM1 TNFa inh | F-actin modifier | E-sel TNF inh | MRP1 act
CC(C)NC(=O)c1nn(C)c2ccccc12 | x | x | x | 5 | 0
Nc1nc(SCC(=O)NC2CCCCCC2)[nH]c(=O)c1-c1ccccc1 | 4 | -8 | -10 | 13 | -2
C/C(=N/OCO/N=C(\C)c1ccc(F)cc1F)c1ccc(F)cc1F | x | x | x | 50 | 1
C=CCNC(=O)c1c(-c2c(F)cccc2Cl)noc1C | -30 | -5 | x | 22 | 0
O=C1N=C(N2CCN(c3ccccc3)CC2)S/C1=C/c1cccs1 | x | x | x | 25 | -1
NS(=O)(=O)c1ccc(N=Nc2c(-c3ccccc3)[nH]n(-c3nc(-c4ccccc4)cs3)c2=O)cc1 | x | x | x | -6 | 5.3*
N#Cc1c(N)n(CCOC(=O)c2cccc(Br)c2)c2nc3ccccc3nc12 | 6 | -9 | -8 | 5 | 5.7*
NC(=O)N/N=C/c1cc(Br)ccc1OC(=O)c1ccccc1 | x | x | x | x | -2
CC(C)Nc1cc(N2CCCC2)ccc1[N+](=O)[O-] | x | 2 | 2 | -54 | -3
C=CCN1C(c2ccccc2)=CS/C1=C(\C#N)c1nnc2n1CCCCC2 | -3 | x | x | 63* | -2

Source: PubChem (several laboratories)
